“And” between values parts separate entries of the source, which are not always exact repeats. Equal values may be shown once. Results filed as inconclusive are left out. Entries that show only a call come without a potency. The source holds several records for some structures; these can differ, active in one and inactive in another. The source made the active and inactive calls. Unless noted, the call rests on the fitted dose curve; in most records, active means well fitted curve in the direction sought with a large enough effect in the repeat runs; inconclusive means weak or mixed curves; inactive means no such curve, though single readings can be large; an effect the other way counts as inactive or inconclusive.
Assays:
[1] = A CellTox Green Cytotoxicity Assay to monitor cytotoxicity in HepG2 cells - 32 hour (AID 1224883); further: nearly all actives have a fitted effect of over 50% in size; further: potency means the concentration at half of the fitted maximal effect
In short: (§1)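 HepG2 cells, 600/well, preincubated 5 h with CellTox Green dye, then exposed to Tox21 compounds in DMSO at 37 C for up to 40 h. Dead-cell DNA fluorescence read at the indicated time point.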

[2] = A CellTox Green Cytotoxicity Assay to monitor cytotoxicity in HEK293 cells - 8 hour (AID 1224884); further: nearly all actives have a fitted effect of over 35% in size
In short: (§2)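 HEK293 cells, 600/well, were preincubated 5 hours and then exposed to compounds at 37 C for up to 40 hours. A cell-impermeant cyanine dye staining dead-cell DNA was read by fluorescence at 0, 8, 16, 24, 32 and 40 h time points.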

[3] = qHTS RealTime-Glo MT Cell Viability Assay in HepG2 cells - 16 hour (AID 1224885); further: nearly all actives have a fitted effect of over 50% in size
In short: (§3)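 HepG2 suspension premixed with RealTime-Glo reagents is plated at 600 cells per well and left 5 h at 37 C/5% CO2. Compounds in DMSO then go in, and bioluminescence reflecting viable cell number is recorded over 40 h.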

[4] = qHTS RealTime-Glo MT Cell Viability Assay in HEK293 cells - 24 hour (AID 1224886); further: nearly all actives have a fitted effect of over 50% in size; further: potency means the concentration at half of the fitted maximal effect
In short: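 Reads taken at 0, 8, 16, 24, 32 and 40 h from the same wells. HEK293 cells (600/well) carried RealTime-Glo reagents from seeding, with compound added after a 5 h settle at 37 C.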

[5] = qHTS RealTime-Glo MT Cell Viability Assay in HEK293 cells - 8 hour (AID 1224887); further: nearly all actives have a fitted effect of over 50% in size; further: potency means the concentration at half of the fitted maximal effect
In short: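 600 cells/well were plated with the nonlytic NanoLuc/prosubstrate reagent, pre-incubated 5 h, then given 23 nL of compound in DMSO. Incubation at 37 C for 40 h, with luminescence from viable-cell-reduced substrate read repeatedly from 0 h.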

[6] = A CellTox Green Cytotoxicity Assay to monitor cytotoxicity in HEK293 cells - 16 hour (AID 1224888); further: nearly all actives have a fitted effect of over 35% in size
In short: as §2

[7] = qHTS RealTime-Glo MT Cell Viability Assay in HepG2 cells - 0 hour (AID 1224889); further: nearly all actives have a fitted effect of over 50% in size; further: potency means the concentration at half of the fitted maximal effect
In short: as §3

[8] = A CellTox Green Cytotoxicity Assay to monitor cytotoxicity in HepG2 cells - 8 hour (AID 1224890); further: nearly all actives have a fitted effect of over 45% in size; further: potency means the concentration at half of the fitted maximal effect
In short: as §1

[9] = qHTS assay to identify small molecule antagonists of the estrogen receptor alpha (ER-alpha) signaling pathway using the BG1 cell line in the presence of 0.1 nM 17-beta-estradiol - cell viability counter screen (AID 1259241); further: nearly all actives have a fitted effect of over 40% in size
In short: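 Estradiol-stimulated (0.1 nM) VM7Luc4E2 cells exposed to compounds 22 hr; viability measured by fluorescence of cleaved CellTiter-Fluor substrate after 30 min.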

[10] = qHTS assay to identify small molecule antagonists of the androgen receptor (AR) signaling pathway using the MDA cell line in the presence of 0.5 nM R1881 - cell viability counter screen (AID 1259242); further: nearly all actives have a fitted effect of over 45% in size
In short: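 MDA-kb2 cells (MMTV-luciferase, AR/GR responsive) were treated with compounds plus 0.5 nM R1881 (final) for 16 hr at 37C, 0% CO2. Viability was then read in the same wells as live-cell protease fluorescence (CellTiter-Fluor, 30 min).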

[11] = qHTS assay to identify small molecule phospholipidosis (PLD) inducers (AID 1259344; active means well fitted curve in the direction sought with a large enough effect; an effect the other way counts as inactive or inconclusive)
In short: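 HepG2 cells grown on collagen I take up LipidTOX Red while exposed to compound for 24 h; after fixation they are imaged at 20x and pit metrics are extracted.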

[12] = qHTS assay to identify small molecule HDAC inhibitors (AID 1259364); further: top concentration of the series differs between compounds; nearly all actives have a fitted effect of over 45% in size
In short: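 Wild-type HCT-116 cells, plated overnight at 37 C, exposed to compounds 2 hr at 37 C; luminogenic HDAC-Glo substrate then added 30 min at room temperature. Luminescence reports relative endogenous class I/II HDAC activity.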

[13] = qHTS assay to identify small molecule agonists of the sonic hedgehog signaling (Shh) pathway - cell viability counter screen (AID 1259366); further: nearly all actives have a fitted effect of over 50% in size; further: potency means the concentration at half of the fitted maximal effect
In short: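 Same-well cytotoxicity read. Gli1-Luc reporter 3T3 cells; compounds 24hr, 37C/5% CO2; CellTiter-Fluor fluorescence.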

[14] = qHTS assay to identify small molecule antagonists of the sonic hedgehog signaling (Shh) pathway - cell viability counter screen (AID 1259367); further: nearly all actives have a fitted effect of over 55% in size; further: potency means the concentration at half of the fitted maximal effect
In short: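 After a 4 hr settling period, 3T3 Gli1-Luc cells were treated with DMSO-dissolved chemicals and conditioned medium, kept 24 hr at 37C in 5% CO2, and assayed for viability by CellTiter-Fluor fluorescence following 1 hr reagent incubation.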

[15] = qHTS assay to identify small molecule agonists of the sonic hedgehog signaling (Shh) pathway (AID 1259368; calls by dose curve;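 further: NIH/3T3-derived 3T3Gli1-Luc cells carrying a stable Gli1-driven firefly luciferase reporter; series mostly up to about 92 µM; nearly all actives have a fitted effect of over 15% in size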)
In short: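 NIH/3T3-derived 3T3Gli1-Luc cells with stably integrated Gli1-driven firefly luciferase, 2,000 cells/well, compounds added after 4 hr. Incubated 24 hr at 37C, 5% CO2; luminescence read after 30 min with luciferase reagent at room temperature.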

[16] = qHTS assay to identify small molecule antagonists of the sonic hedgehog signaling (Shh) pathway (AID 1259369; calls by dose curve; further: nearly all actives have a fitted effect of over 45% in size; further: potency means the concentration at half of the fitted maximal effect)
In short: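 NIH/3T3-derived Gli1-Luc reporter cells plated 4 h, dosed with compound, then stimulated with conditioned medium for 24 h at 37 C. Firefly luciferase luminescence read after 30 min with detection reagent at room temperature.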

[17] = target: Estrogen receptor (Homo sapiens) (UniProt P03372); experiment: qHTS assay to identify small molecule antagonists of the estrogen receptor alpha (ER-alpha) signaling pathway using the BG1 cell line in the presence of 0.1 nM 17-beta-estradiol (AID 1259244); further: nearly all actives have a fitted effect of over 50% in size
In short: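 VM7Luc4E2 cells (endogenous full-length ER-alpha, 4×ERE-luciferase), kept 5 days in phenol red-free, charcoal-stripped FBS medium; 4,000 cells/well. Compounds added with 0.1 nM (final) 17beta-estradiol, 22 hr at 37C; luminescence read with ONE-Glo after 30 min.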

[18] = qHTS assay to identify small molecule HDAC inhibitors - cell viability counter screen (AID 1259365)
In short: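 After overnight seeding at 1,500 cells per well, wild-type HCT-116 cultures took up compounds in DMSO for 2hr at 37 C. Viable cell content came from luminescence with CellTiter-Glo.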

[19] = target: Androgen receptor (Homo sapiens) (UniProt P10275); experiment: qHTS assay to identify small molecule antagonists of the androgen receptor (AR) signaling pathway using the MDA cell line in the presence of 0.5 nM R1881 (AID 1259243); further: nearly all actives have a fitted effect of over 50% in size
In short: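 MDA-kb2 cells (MMTV-luciferase, responsive to AR and GR) at 3,000/well, rested 5 h at 37C, 0% CO2, then given compounds plus 0.5 nM R1881 (final) for 16 hr. Luciferase read with ONE-Glo after 30 min at room temperature.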

Estrogen receptor (Homo sapiens), sequence (P03372 whole entry, looked up): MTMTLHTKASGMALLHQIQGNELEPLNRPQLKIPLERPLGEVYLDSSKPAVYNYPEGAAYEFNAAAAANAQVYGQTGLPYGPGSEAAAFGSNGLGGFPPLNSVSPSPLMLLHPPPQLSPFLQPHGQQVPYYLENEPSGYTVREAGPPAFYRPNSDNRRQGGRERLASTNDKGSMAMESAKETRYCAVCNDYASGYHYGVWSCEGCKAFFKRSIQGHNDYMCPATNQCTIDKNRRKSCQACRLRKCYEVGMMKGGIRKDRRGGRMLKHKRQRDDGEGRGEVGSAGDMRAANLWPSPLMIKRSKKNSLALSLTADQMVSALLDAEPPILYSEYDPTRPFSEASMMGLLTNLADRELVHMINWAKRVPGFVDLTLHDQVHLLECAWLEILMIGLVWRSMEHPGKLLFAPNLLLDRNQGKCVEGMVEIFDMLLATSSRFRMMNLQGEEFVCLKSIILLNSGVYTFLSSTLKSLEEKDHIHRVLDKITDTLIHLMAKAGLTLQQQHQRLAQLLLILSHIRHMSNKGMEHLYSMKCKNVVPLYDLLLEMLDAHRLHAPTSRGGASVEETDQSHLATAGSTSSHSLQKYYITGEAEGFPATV
Androgen receptor (Homo sapiens), sequence (P10275 whole entry, looked up): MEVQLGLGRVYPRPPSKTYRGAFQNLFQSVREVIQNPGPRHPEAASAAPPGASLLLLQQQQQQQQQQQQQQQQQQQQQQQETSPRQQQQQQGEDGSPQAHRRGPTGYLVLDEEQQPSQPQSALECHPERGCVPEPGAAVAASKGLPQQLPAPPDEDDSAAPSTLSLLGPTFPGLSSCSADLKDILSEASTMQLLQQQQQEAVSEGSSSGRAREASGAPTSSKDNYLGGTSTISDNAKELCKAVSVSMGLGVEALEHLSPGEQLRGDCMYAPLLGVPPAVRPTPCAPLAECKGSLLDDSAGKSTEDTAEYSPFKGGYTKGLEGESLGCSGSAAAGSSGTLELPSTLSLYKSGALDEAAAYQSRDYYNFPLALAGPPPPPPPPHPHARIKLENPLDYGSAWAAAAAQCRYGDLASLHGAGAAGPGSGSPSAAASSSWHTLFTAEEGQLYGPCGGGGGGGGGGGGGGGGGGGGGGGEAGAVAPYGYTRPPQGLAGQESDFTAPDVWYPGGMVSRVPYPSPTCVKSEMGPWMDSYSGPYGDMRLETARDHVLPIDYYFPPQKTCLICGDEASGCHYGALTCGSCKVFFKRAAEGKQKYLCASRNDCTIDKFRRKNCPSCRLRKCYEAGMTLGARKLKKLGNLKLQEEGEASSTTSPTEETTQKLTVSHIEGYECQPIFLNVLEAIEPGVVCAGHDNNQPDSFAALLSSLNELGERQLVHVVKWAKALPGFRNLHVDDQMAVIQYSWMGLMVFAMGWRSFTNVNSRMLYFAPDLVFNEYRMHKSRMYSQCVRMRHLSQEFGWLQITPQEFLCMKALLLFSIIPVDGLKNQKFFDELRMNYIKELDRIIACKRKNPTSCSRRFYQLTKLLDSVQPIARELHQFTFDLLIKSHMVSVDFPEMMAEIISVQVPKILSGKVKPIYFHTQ

SMILES | Potency [1] | Potency [2] | Potency [3] | Potency [4] | Potency [5] | Potency [6] | Potency [7] | Potency [8] | Potency [9] | Potency [10] | outcome [11] | Potency [12] | Potency [13] | Potency [14] | Potency [15] | Potency [16] | Potency [17] | Potency [18] | Potency [19]
O=c1n(CCCN2CCN(c3cccc(Cl)c3)CC2)nc2ccccn12 | inactive | inactive | inactive | 13.8 µM (active) and 16.9 µM (active) | 11 µM (active) and 10.7 µM (active) | inactive | 49 µM (active) and inactive | inactive | inactive | inactive | inactive | inactive | inactive | inactive | inactive | inactive |  |  | 
COC(=O)CCCCC(=O)OC | inactive | inactive | inactive | inactive | inactive | inactive | inactive | inactive | inactive | inactive |  | inactive | inactive | inactive | inactive | inactive | inactive | inactive | 
CCc1cccc(O)c1 | inactive |  | inactive | inactive | inactive | inactive | inactive | inactive | inactive | inactive |  | inactive | inactive | inactive | inactive | inactive | inactive |  | 
O=C(c1ccccc1)c1ccc(O)c(O)c1O | inactive | inactive | inactive | inactive | inactive | inactive | inactive | inactive | inactive | inactive |  | inactive |  |  | inactive | 54.9 µM (active) | inactive | inactive | 
CO[Si](CCCNCCN)(OC)OC | inactive and 49 µM (active) | inactive | inactive | inactive | inactive | inactive | inactive | inactive and 49 µM (active) | inactive | inactive |  | inactive | 5.53 µM (active) and inactive | 15.6 µM (active) and inactive | inactive | 8.76 µM (active) and inactive |  | inactive | inactive
CC(=O)OC(C)(C)C1CC=C(C)CC1 (stereo not drawn) | inactive |  | inactive | inactive | inactive | inactive | inactive | inactive | inactive | inactive |  | inactive | inactive | inactive | inactive | inactive | inactive | inactive | 
C[n+]1ccn(CCO)c1 | inactive | inactive | inactive | inactive | inactive | inactive | inactive | inactive | inactive | inactive |  | inactive | inactive | inactive | inactive | inactive |  | inactive | 
CC(=O)OC[C@H]1O[C@@](COC(C)=O)(O[C@H]2O[C@H](COC(C)=O)[C@@H](OC(C)=O)[C@H](OC(C)=O)[C@H]2OC(C)=O)[C@@H](OC(C)=O)[C@@H]1OC(C)=O | inactive | inactive | inactive | inactive | inactive | inactive | inactive | inactive | inactive | inactive | inactive | inactive | inactive | inactive | inactive | inactive |  |  | 

Reference: PubChem BioAssay (Tox21)
